# In PubChem BioAssay (Tox21):
# Records with an inconclusive call do not appear. Values without a mark were called inactive. Calls come from the whole dose curve; as a rule, active = well fitted cell-killing curve with a large enough effect in the repeat runs; inconclusive = weak or mixed curves, or effect the other way; inactive = no such curve, though single readings can be large or run the other way.
# Assay: qHTS assay to identify small molecule agonists of the farnesoid-X-receptor (FXR) signaling pathway - cell viability counter screen (AID 743218); note: nearly all actives have a fitted effect of over 45% in size
# Conditions: FXR-bla HEK293T viability, CellTiter-Glo luminescence, 16 h; series mostly up to 62.6 µM; viability change, negative = cytotoxic: at the top concentration
# From the text: U.S. Tox21 Program National Center for Advancing Translational Sciences [NCATS] NIH Chemical Genomics Center [NCGC] U.S. Environmental Protection Agency [EPA] National Institutes of Environmental Health Sciences [NIEHS] National Toxicology Program [NTP] U.S. Food and Drug Administration [FDA] Tox21 Assay Overview: The farnesoid-X-receptor (FXR), a nuclear hormone receptor, is highly expressed in liver, intestine, kidney and adrenal cortex. Natural ligands of FXR are the bile acids (Cholic acid, Chenodeoxy cholic acid etc). FXR is an important regulator of diverse metabolic pathways, including the bile acid homeostasis, lipid and glucose metabolisms. FXR regulates the expression of target genes by binding either as a monomer or as a heterodimer with the retinoid X receptor (RXR). Numerous studies have reported that FXR exerts protective function during cholestasis, diabetes, liver regeneration, and cancer. To identify compounds that activate FXR signaling, GeneBLAzer FXR-UAS-bla HEK 293T cell line (Invitrogen, Carlsbad, CA) containing a beta-lactamase reporter gene under the control of a UAS response element was used to screen the Tox21 10K compound library. The cytotoxicity of the Tox21 compound library against the FXR-bla cell line was tested in parallel by measuring the cell viability using CellTiter-Glo assay in the same wells.
# Tox21 Assay Protocol Summary: FXR-bla cells were dispensed at 5000 cells/5uL/well in 1536-well black wall/clear bottom plates using a Multidrop Combi (Thermo Fisher Scientific, Waltham, MA) dispenser. After the assay plates were incubated at 37 C and 5% CO2 for 5 h, 23 nL of compounds dissolved in DMSO, positive controls or DMSO only was transferred to the assay plate by a Pintool station (Kalypsys, San Diego, CA). The assay plates were incubated at 37C for 16 h. After 1 uL of LiveBLAzerTM B/G FRET substrate was added using a Bioraptr Flying Reagent Dispenser (FRD) workstation (Beckman Coulter, Indianapolis, IN), the plates were incubated at room temperature for 2 h, and fluorescence intensity was measured by an Envision plate reader (PerkinElmer, Shelton, CT). For cell viability readout that measures cytotoxicity, 4uL/well of CellTiter-Glo reagent was added into the assay plates using a Bioraptr FRD. After 30 min incubation at room temperature, the luminescence intensity in the plates was measured using a ViewLux plate reader (PerkinElmer).
# % is set by controls: 0 for no effect and ±100 for the full control effect.
row,SMILES,"viability change, negative = cytotoxic"
1,Nc1c(Br)cc([N+](=O)[O-])cc1[N+](=O)[O-],-2.19% [at 81.1 µM]
2,COc1ccc2c(c1OC)CN1CCc3cc4c(cc3C1C2)OCO4 (stereo not given),3.19%
3,Cc1coc2c1CCC(C)C2 (stereo not given),8.07% [at 81.1 µM]
4,OC(c1ccccc1)(c1ccccc1)C1CCNCC1,-24.1%
5,O=C(O)C(Br)CBr (stereo not given),21.4% [at 81.1 µM]
6,CCS(=O)(=O)C(C)(C)S(=O)(=O)CC,3.83%
7,c1coc(-c2nc3ccccc3[nH]2)c1,2.36%
8,BrCCCCCCBr,21%
9,Cc1ccccc1CO[C@@H]1C[C@@]2(C(C)C)CC[C@]1(C)O2,9.37%
10,CCOC(=O)/C=C(C)/C=C/C[C@@H](C)CCCC(C)C,-7.81%
11,C=C(C)CN(CC)c1c([N+](=O)[O-])cc(C(F)(F)F)cc1[N+](=O)[O-],16.6%
12,O=C(O)c1cccc(Cl)c1,-2.95%
13,CCCSP(=S)(OCC)Oc1ccc(Cl)cc1Cl (stereo not given),-14.8%
14,Nc1n[nH]c(N)n1,-7.69% [at 81.1 µM]
15,CCCSC(=O)Cl,-11.7% [at 81.1 µM]
16,CCOP(=S)(OCC)SCSP(=S)(OCC)OCC,8.55%
17,CN1CCN(C(=O)O[C@H]2c3nccnc3C(=O)N2c2ccc(Cl)cn2)CC1,-0.8%
18,COc1cc(C[C@@H](C)N)c(OC)cc1C,-5.32% [at 81.1 µM]
19,Clc1ccccc1N1CCNCC1,-1.2%
20,OC(c1ccc(F)cc1)(c1cncnc1)c1ccccc1Cl (stereo not given),0.791%

row,SMILES,"viability change, negative = cytotoxic"
1,Oc1c(Cl)cccc1Cl,1.5%
2,CCOC(=O)NC(=S)Nc1ccccc1NC(=S)NC(=O)OCC,-18.5%
3,OCCSCSCCO,12.7%
4,CN1C[C@@H](NS(=O)(=O)N(C)C)C[C@@H]2c3cccc4c3c(cn4C)C[C@H]21,-25.8%
5,N#CC(O)c1ccccc1 (stereo not given),-4.58%
6,CCCCOC(=O)c1ccccc1N,-1.11% [at 81.1 µM]
7,N#CCCC#N,19.1%
8,CCCCCCI,3.56%
9,CCCCP(CCCC)CCCC,13.1%
10,CCC(C)(C)c1cc(-n2nc3ccccc3n2)c(O)c(C(C)(C)CC)c1,4.6% [at 81.1 µM]
11,CCCCOC(=O)c1ccccc1C(=O)O,-16.4%
12,CN1CCC(O)(c2ccc(F)cc2)C(C(=O)c2ccc(F)cc2)C1 (stereo not given),-28.9%
13,COC(C)(C)C,-7.5%
14,CCOC(=O)C1(c2ccccc2)CCN(CCc2ccc(N)cc2)CC1,-20.8%
15,O=[N+]([O-])c1cccc(O)c1,-3.13% [at 81.1 µM]
16,CCCCc1ccc(O)cc1,-2.68%
17,CCN(CC)C(=O)[C@@H]1C=C2c3cccc4[nH]cc(c34)C[C@H]2N(C)C1,-26.6% [at 232 µM]
18,O=S(=O)(O)C(F)(F)C(F)(F)C(F)(F)C(F)(F)C(F)(F)C(F)(F)F,-15.3%
19,O=NN1CCN(N=O)CC1,-5.65%
20,CC1(C)COP(Oc2ccccc2)OC1,-7.09%
